Measured values as given in PubChem BioAssay AID623908 (Johns Hopkins Ion Channel Center, 2012).
The campaign covered roughly 2,500 compounds. About 1,500 (60%) were called active.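 The calls were made as follows: active = duplicate-averaged ratio beyond 3 SD from buffer wells, up or down, though filed actives are nearly all decreases; inactive = the rest.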 So high a share suggests a set chosen from earlier hits. A selection follows.

Test: dye ratio change in CHT-lacking host cells – cell-based, parental HEK293, membrane potential dye, counter-screen for CHT activator project (AID 623908)
Details: parental HEK293, membrane potential dye fluorescence (FDSS); at 10 µM; measured after EC20 choline addition
In the case of `Cn1c(=O)n(C)c2cc(C(=O)Nc3ccc4c(c3)OCO4)ccc21`, the ratio readout change is reported as -33.9 (active).
In the case of `Cc1nc2ccccc2c(=O)n1CCCn1ccnc1`, the ratio readout change is reported as “inactive”.
For `CCN(CC)CCCNC(=O)c1cn(C)c2ccc(S(=O)(=O)N(C)C3CCCCC3)cc2c1=O`, the ratio readout change was -36.4 (active).
In the case of `COc1ccccc1NC(=O)CN(c1ccccc1OC)S(=O)(=O)c1ccccc1`, the ratio readout change is reported as “inactive”.
In the case of `CCCCCCCCCCOC(=O)Cn1c(COc2ccc(C)cc2)[n+](C)c2ccccc21`, the ratio readout change is reported as -48.3 (active).
With `Cc1ccc2c(c1)N(CC(=O)N(Cc1ccccn1)Cc1ccco1)C(=O)C(C(C)C)O2` (stereo not drawn) the ratio readout change was “inactive”.
With `N#Cc1ccc(/C=C2\CCn3c2nc2cc(C(=O)O)ccc2c3=O)cc1` the ratio readout change was -55.3 (active).
For `Cc1cc(=O)oc2cc(OCCC[n+]3ccccc3)ccc12`, the ratio readout change was -59.3 (active).
With `CCN1C(=NCCc2cccnc2)N[C@@H](c2ccccc2)[C@H](C(=O)OC)[C@H]1C` the ratio readout change was “inactive”.
With `COC(=O)c1ccc(C(NC(=O)OCc2ccccc2)/C(C)=C/[C@@H](C)C(=O)NCc2ccc(OC)c(OC)c2)cc1` (stereo partly drawn) the ratio readout change was “inactive”.
With `O=C(c1ccc(F)c(S(=O)(=O)N2CCOCC2)c1)N(CCc1ccccc1)Cc1ccccc1` the ratio readout change was “inactive”.
In the case of `CN(C)c1ccnc(Nc2ccc(F)cc2)c1C#N`, the ratio readout change is reported as -45.1 (active).
With `COc1cc2nc(N3CCN(C(=O)[C@@H]4CCCO4)CC3)nc(N)c2cc1OC` the ratio readout change was -39.5 (active).
In the case of `Cc1ccc(-n2c(SCC(=O)N3c4ccccc4Sc4ccccc43)nnc2-c2ccncc2)cc1`, the ratio readout change is reported as “inactive”.
With `Cc1c(C)c2c(OCC(=O)N[C@@H](C(=O)O)c3ccccc3)cc3c(c2oc1=O)CCC(C)(C)O3` the ratio readout change was “inactive”.
With `C[C@H]1CCC(=O)N([C@H](CSc2ccccc2)Cc2ccccc2)CC1` the ratio readout change was “inactive”.
With `COc1ccc([N+](=O)[O-])cc1N(CC(O)CN(CC(C)C)CC(C)C)S(=O)(=O)c1ccc(C)cc1` (stereo not drawn) the ratio readout change was “inactive”.
In the case of `Nc1ccccc1SCc1cc([N+](=O)[O-])cc2c1OCOC2`, the ratio readout change is reported as “inactive”.
With `CCN1CCCC1CNC(=O)c1cc2c(=O)n(C)c3ccccc3c2n1C` (stereo not drawn) the ratio readout change was -28 (active).
With `CCN1CCN(c2ccc([N+](=O)[O-])cc2C(=O)c2ccc(Cl)cc2)CC1` the ratio readout change was “inactive”.
For `O=C(C1=C(O)C(=O)N(Cc2ccccc2)C1c1ccco1)c1ccco1` (stereo not drawn), the ratio readout change was “inactive”.
In the case of `COc1cc2c(cc1OC)C(c1cccc([N+](=O)[O-])c1)=NCC2`, the ratio readout change is reported as -64.5 (active).
For `CC(C)CC(COCc1ccc(Cl)cc1)N1CCN(C(=O)c2ccc(C(F)(F)F)cc2)CCC1=O` (stereo not drawn), the ratio readout change was “inactive”.
With `COc1ccccc1NC(=O)CSc1nnc(-c2ccoc2C)n1CCc1ccccc1` the ratio readout change was “inactive”.
In the case of `Clc1ccc(C[n+]2cc(-c3ccc(Cl)cc3)n3c2CCC3)cc1`, the ratio readout change is reported as -46 (active).
For `C=CCNc1nnc(C)c2ccccc12`, the ratio readout change was -50.7 (active).
With `CCN1/C(=C/c2ccc3ccc(C)cc3[n+]2CC)Sc2ccccc21` the ratio readout change was “inactive”.
For `CN1CCc2c(sc3c2c(NCc2ccco2)nc2nnnn23)C1`, the ratio readout change was -34.6 (active).
For `CN1CCN(c2nc(Nc3ccc(O)cc3)nc3ccccc23)CC1`, the ratio readout change was -71.3 (active).
With `CCOC(=O)c1cccnc1NC(=O)c1ccncc1` the ratio readout change was -20.3 (active).
With `CCOC(=O)c1cn(CC)c2cc(F)c(F)cc2c1=O` the ratio readout change was -63.5 (active).
In the case of `O=C(COC(=O)C1CCN(S(=O)(=O)c2ccc3c(c2)OCCO3)CC1)Nc1ccccc1OC(F)F`, the ratio readout change is reported as “inactive”.
In the case of `CCCCCCCCCCOC(=O)Cn1c(COc2cccc(OC)c2)[n+](C)c2ccccc21`, the ratio readout change is reported as -43.3 (active).
In the case of `Nc1scc[n+]1Cc1cccc2cccnc12`, the ratio readout change is reported as -43.3 (active).
In the case of `CCn1c(/C=C/Nc2ccccc2)[n+](CC)c2ccc(C(=O)OCC(F)(F)F)cc21`, the ratio readout change is reported as -82.7 (active).
With `Cc1ccccc1C(=O)NCC(c1ccco1)N1CCc2ccccc21` (stereo not drawn) the ratio readout change was “inactive”.
For `COc1cc2c(cc1OC)C(Nc1ccc(S(N)(=O)=O)cc1)=NC(C)(C)C2`, the ratio readout change was -78.3 (active).
For `O=C(Nc1ccncc1)c1ccc(Cl)c([N+](=O)[O-])c1`, the ratio readout change was -45.8 (active).
With `Cc1ccc(C(=O)c2ccc(N3CCN(C)CC3)c([N+](=O)[O-])c2)cc1` the ratio readout change was “inactive”.
For `O=C(CCC1CCN(C(=O)c2cccc(Cl)c2F)CC1)Nc1ccccc1`, the ratio readout change was “inactive”.
With `CC(C)(C)Nc1nc(-c2ccccn2)nc2ccccc12` the ratio readout change was -76.9 (active).
With `COc1ccc(Cn2c(-c3ccc(Cl)cc3)c[n+]3ccccc23)cc1` the ratio readout change was -66.1 (active).
With `Cc1cc(NC(=O)c2cnn3cccnc23)n(-c2ccccc2)n1` the ratio readout change was -40.8 (active).
With `Cc1ccc(-n2c(C)cc(/C=N\NC(=O)CC(=O)NC(C)C)c2C)cc1` the ratio readout change was “inactive”.
With `O=C(NCCC1=CCCCC1)C1CCN(Cc2cnn(-c3ccccc3)c2-n2cccc2)CC1` the ratio readout change was “inactive”.
With `Cc1nc2ccccc2c2oc(C(=O)NCCCN3CCC(C)CC3)cc12` the ratio readout change was -28.4 (active).
In the case of `CN(C)c1cc[n+](Cc2ccccc2)cc1`, the ratio readout change is reported as -40.2 (active).
With `CN1CCN(c2cc3c(cc2F)c(=O)c(C(=O)O)cn3CCF)CC1` the ratio readout change was -29.7 (active).
With `O=C(c1ccccc1F)N(Cc1ccccc1)Cc1ccccc1` the ratio readout change was “inactive”.
With `Cc1nnc(-c2ccc(Oc3ccc(C)c(C)c3)c([N+](=O)[O-])c2)o1` the ratio readout change was “inactive”.
For `CC1=CC(C)(C)N(C(=O)CSc2nnc(-c3ccccc3)o2)c2ccc(C)cc21`, the ratio readout change was “inactive”.
With `COc1ccc(Nc2nnc(C)c3ccccc23)cc1` the ratio readout change was -50.6 (active).
With `CC(=O)c1ccccc1OCc1ccc(C(=O)c2ccccc2)cc1` the ratio readout change was “inactive”.
For `Cc1cc2c(cc1C)[n+](C)cn2CC(O)COCC1CC=CCC1` (stereo not drawn), the ratio readout change was -37.2 (active).
With `Clc1ccc(COn2c(-c3ccc(Cl)cc3Cl)nc3ncccc32)cc1` the ratio readout change was “inactive”.
With `CCN(CC)CCC(c1cc(OC)c(OC)c(OC)c1)c1c(OC)cc(OC)c2c(-c3ccccc3)cc(=O)oc12` (stereo not drawn) the ratio readout change was -25.5 (active).
In the case of `Cc1ccc(C(=O)C[n+]2cc(-c3ccccc3)n3c2CCCCC3)cc1`, the ratio readout change is reported as “inactive”.
For `Cc1nnc(C)c2c(C)n(N)c(C)c12`, the ratio readout change was -51.8 (active).
With `CC1(C)Cc2c(sc3nc4n(c(=N)c23)CCCCC4)CO1` the ratio readout change was -42.5 (active).
For `O=[N+]([O-])c1ccc(N2CCNCC2)cc1NCc1cccnc1`, the ratio readout change was -59.8 (active).
For `CCOc1ccc(C2c3[nH]c4ccccc4c3CCN2Cc2cccn2-c2ncccn2)cc1` (stereo not drawn), the ratio readout change was “inactive”.
In the case of `COc1cccc(C(=O)NC(=O)Nc2nc(C)cc(C(F)(F)F)n2)c1`, the ratio readout change is reported as -43.4 (active).
For `CCCCN(CCCC)CC(O)Cn1c2ccccc2c(=O)c2ccccc21` (stereo not drawn), the ratio readout change was -21.9 (active).
In the case of `COc1ccc2nc(/N=C(\N)NC(=O)Nc3ccccc3)nc(C)c2c1`, the ratio readout change is reported as -41.4 (active).
With `COc1ccc(C(O)(C2CCCCC2)C(CN2CCCC2)c2ccccc2)cc1` (stereo not drawn) the ratio readout change was “inactive”.
For `CCCCn1c(N)c(N(CCC(C)C)C(=O)c2ccc(COc3ccccc3)o2)c(=O)[nH]c1=O`, the ratio readout change was “inactive”.
In the case of `COc1ccc(Nc2cc(C)nc(-n3nc(C)cc3C)n2)cc1`, the ratio readout change is reported as “inactive”.
In the case of `Cc1cccn2c(=O)c3cc(C#N)c(=O)n(CCCN4CCOCC4)c3nc12`, the ratio readout change is reported as -48.2 (active).
In the case of `CN(C)/C=C/C(=O)c1cnc2sccn2c1=O`, the ratio readout change is reported as -39.9 (active).
In the case of `Cn1c(=NC(=O)c2cnccn2)sc2ccccc21`, the ratio readout change is reported as -49.1 (active).
With `Cc1nc2c(-c3ccccc3)c(C)[nH]n2c(=O)c1Cl` the ratio readout change was “inactive”.
In the case of `CC(Sc1nc2ccccc2c(=O)n1Cc1ccco1)C(=O)c1ccccc1` (stereo not drawn), the ratio readout change is reported as “inactive”.
In the case of `CCn1cc(S(=O)(=O)c2cccc(C)c2)c(=O)c2cc(F)c(N3CCN(C)CC3)cc21`, the ratio readout change is reported as -55.2 (active).
In the case of `Cn1c(=O)n(Cc2ccco2)c(=N)c2c3c(sc21)CCCC3`, the ratio readout change is reported as -31.5 (active).
With `N=c1c2c3c(sc2ncn1N)CCCCC3` the ratio readout change was -39.8 (active).
In the case of `O=C(Nc1ccccc1N1CCN(c2ccccc2)CC1)c1cccc(F)c1`, the ratio readout change is reported as “inactive”.
In the case of `O=Cc1ccc(OCc2cn3ccccc3n2)cc1`, the ratio readout change is reported as -38.8 (active).
In the case of `CN(C)c1cc(N)c2ccccc2n1` (tested in a mixture with another compound), the ratio readout change is reported as -62.3 (active).
In the case of `CC(=O)N1CC[n+]2c(-c3ccc([N+](=O)[O-])cc3)csc21`, the ratio readout change is reported as -25.4 (active).
For `O=C1c2ccccc2C(=O)c2c1cccc2N1CCN(CCO)CC1`, the ratio readout change was -73.9 (active).
With `COc1ccc(CC2c3cc(OC)c(OC)cc3CC[N+]2(C)CCC(=O)OCCCCCOC(=O)CC[N+]2(C)CCc3cc(OC)c(OC)cc3C2Cc2ccc(OC)c(OC)c2)cc1OC` (stereo not drawn) the ratio readout change was -31.4 (active).
In the case of `Cc1cc(=O)oc2c(C)c(OC(C)C(=O)NC3CCN(Cc4ccccc4)CC3)ccc12` (stereo not drawn), the ratio readout change is reported as -52.2 (active).
With `COc1ccccc1NC(=O)C1=C(C)Nc2nc3ccccc3n2C1c1cccs1` (stereo not drawn) the ratio readout change was “inactive”.
With `COC(=O)c1sc(C(F)(F)F)c(-c2ccccc2)c1S(=O)(=O)N(C)C` the ratio readout change was “inactive”.
With `Cc1c(CCOC(=O)CC23CC4CC(CC(C)(C4)C2)C3)sc[n+]1Cc1ccc([N+](=O)[O-])cc1` the ratio readout change was -47 (active).
With `COc1nc(N=C(N)N)nc2c(C)cccc12` the ratio readout change was -78.8 (active).
In the case of `Cc1nc(N=C(N)N)nc2c(C)cccc12`, the ratio readout change is reported as -65.7 (active).
With `C[C@]1(C(=O)NCCc2c[nH]c3ccccc23)C=C[C@@H](Cc2ccccc2)N1C(=O)c1ccccc1` the ratio readout change was “inactive”.
With `CC(Nc1nc(N2CCN(CCO)CC2)nc2ccccc12)c1ccccc1` (stereo not drawn) the ratio readout change was -58.8 (active).
For `Cn1c(=O)[nH]c(=O)c2c1nc(N1CCN(CCO)CC1)n2CCSc1nc2ccccc2s1`, the ratio readout change was -48.2 (active).
In the case of `COc1ccc2c(c1)cc1n2CCN=C1NN`, the ratio readout change is reported as -53.2 (active).
With `N=c1c2c3c(sc2ncn1CCCN1CCOCC1)CCCCC3` the ratio readout change was -59.9 (active).
For `N#C/C(=C\c1ccc(-c2cccc([N+](=O)[O-])c2)o1)C(=O)NCCN1CCOCC1`, the ratio readout change was -21.1 (active).
